In the library only some 1.4% were active in any assay of this set; here they are far more common.
AID504770: E. coli YBA685 growth inhibition, screen for V. cholerae RctB inhibitors; E. coli YBA685 rctB-dependent plasmid, OD600 growth, 3 h; stronger effect = lower value; z-score (no concentration beside the values); actives 0.27% (n = 130,000); AID 504770; in the data active = z-score below about -2, passing the limit was not always enough
Mtb MbtI inh: inhibitors of Mycobacterium tuberculosis siderophore enzyme MbtI; purified MbtI enzyme, fluorescence intensity read-out; inhibition, % (no concentration beside the values); actives 0.89% (n = 100,000); in the data active = inhibition mostly above about 56%, no sharp cut-off; inactive = mostly below about 77%
PV pol inh: poliovirus RNA polymerase inhibition; P03300; poliovirus polymerase elongation, fluorescence polarization; stronger effect = lower value; % elongation, % (compound at 16.7 µg/mL); actives 0.66% (n = 150,000); AID 588519; in the data active = % elongation below about 90%
Target sequence (P03300 1749-2209 limits assumed): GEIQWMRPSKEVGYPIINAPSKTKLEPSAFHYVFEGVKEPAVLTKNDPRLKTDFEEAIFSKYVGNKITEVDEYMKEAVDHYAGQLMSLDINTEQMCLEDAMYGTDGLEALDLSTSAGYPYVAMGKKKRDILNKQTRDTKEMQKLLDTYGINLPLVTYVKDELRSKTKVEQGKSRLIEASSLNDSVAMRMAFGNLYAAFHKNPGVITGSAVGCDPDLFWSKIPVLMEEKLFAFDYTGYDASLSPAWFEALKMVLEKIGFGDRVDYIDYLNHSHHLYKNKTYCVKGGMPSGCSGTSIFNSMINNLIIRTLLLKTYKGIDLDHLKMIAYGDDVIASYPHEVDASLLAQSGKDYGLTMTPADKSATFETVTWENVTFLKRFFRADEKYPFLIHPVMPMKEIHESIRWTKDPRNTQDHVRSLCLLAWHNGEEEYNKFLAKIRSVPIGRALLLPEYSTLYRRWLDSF
Mtb MenB inh: inhibitors of Mycobacterium tuberculosis MenB enzyme | P9WNP5 | MenB enzyme assay, absorbance read-out | inhibition, % (concentration not given with the values) | actives 0.43% (n = 100,000); in the data active = inhibition above about 21%, passing the limit was not always enough
Hits are given with their value.

Results for O=C(NCc1cccnc1)c1cnn(-c2cccc(F)c2)c1C1CCNCC1 ?
AID504770: inactive; Mtb MbtI inh: inactive; PV pol inh: inactive; Mtb MenB inh: inactive

How did CCN(CC)Cn1c(=S)sc2ccccc21 do in these assays?
AID504770: inactive; Mtb MbtI inh: 87; PV pol inh: inactive; Mtb MenB inh: inactive

How did O=C(Cc1ccccc1)Nc1ccc(-c2cn3cccnc3n2)cc1 do in these assays?
AID504770: inactive; Mtb MbtI inh: inactive; PV pol inh: inactive; Mtb MenB inh: inactive

How did COc1ccc(Cc2nn3c(Cn4cnc5ccccc54)nnc3s2)cc1 do in these assays?
AID504770: inactive; Mtb MbtI inh: 99; PV pol inh: inactive; Mtb MenB inh: inactive

How did COc1ccc(C2C(C#N)=C(N)OC(C3CC3)=C2C#N)cc1 (stereo unspecified) do in these assays?
AID504770: inactive; Mtb MbtI inh: inactive; PV pol inh: inactive; Mtb MenB inh: inactive

Results for COc1ccc(-c2nn3c(Cc4ccc(Cl)cc4)nnc3s2)cc1OC ?
AID504770: inactive; Mtb MbtI inh: inactive; PV pol inh: inactive; Mtb MenB inh: inactive

What do the screens show for `CCOC(=O)c1sc(NC(=O)CN2C(=O)c3ccccc3C2=O)c(C(=O)OCC)c1C`?
AID504770: inactive; Mtb MbtI inh: inactive

How did CCCC1=C(C(=O)OC)C(c2ccccc2)n2c(nc3ccccc32)N1 (stereo unspecified) do in these assays?
AID504770: inactive; Mtb MbtI inh: inactive; PV pol inh: inactive; Mtb MenB inh: inactive

How did CC1=CC(OC(=O)Nc2ccc(Cl)cc2)CC(C)(C)C1 (stereo unspecified) do in these assays?
AID504770: inactive; Mtb MbtI inh: inactive; PV pol inh: inactive; Mtb MenB inh: inactive

Results for Cc1ccc(S(=O)(=O)N2CCC(On3nnc4ccccc43)CC2)cc1 ?
AID504770: inactive; Mtb MbtI inh: inactive; PV pol inh: inactive; Mtb MenB inh: inactive

How did Cn1c(=O)c(C2=NS(=O)(=O)c3ccccc3N2)c(O)c2ccccc21 do in these assays?
AID504770: inactive; Mtb MbtI inh: inactive; PV pol inh: inactive; Mtb MenB inh: 33

Results for CC(=NCCSCc1nc[nH]c1C)c1c(C)[nH]n(-c2nc3ccccc3s2)c1=O ?
AID504770: inactive; Mtb MbtI inh: inactive; PV pol inh: inactive; Mtb MenB inh: inactive

Results for CC1C(=O)NN=C1C(=O)N/N=C\c1cccnc1 (stereo unspecified) ?
AID504770: inactive; Mtb MbtI inh: inactive; PV pol inh: inactive; Mtb MenB inh: 35

Results for CNc1nc(-c2ccc3c(c2)CCN3C(=O)C(C)C)cs1 ?
AID504770: inactive; Mtb MbtI inh: inactive; PV pol inh: inactive; Mtb MenB inh: 35

Results for Cc1cc(NC(=O)c2ccccc2)n(CCOC(=O)c2ccccc2)n1 ?
AID504770: inactive; Mtb MbtI inh: inactive; PV pol inh: inactive

Results for Oc1ccc(/C=N/n2cnn(Cc3ccccc3Cl)c2=S)c(O)c1 ?
AID504770: inactive; Mtb MbtI inh: inactive; PV pol inh: 87.0; Mtb MenB inh: inactive

How did COc1cccc(C(=O)NCCSc2c[nH]c3ccccc23)c1OC do in these assays?
AID504770: inactive; Mtb MbtI inh: inactive; PV pol inh: inactive; Mtb MenB inh: inactive

How did O=C1c2ccccc2C(=O)C1c1cc(=O)[nH]c2ccccc12 do in these assays?
AID504770: inactive; Mtb MbtI inh: inactive; PV pol inh: 87; Mtb MenB inh: inactive

How did C=CCN1C(=O)/C(=C/c2ccco2)C(=O)NC1=S do in these assays?
AID504770: inactive; Mtb MbtI inh: 86; PV pol inh: inactive; Mtb MenB inh: inactive

What do the screens show for `O=C(Cn1nc(Cc2ccncc2)c2ccccc2c1=O)NCCC1=CCCCC1`?
AID504770: -2.2

Results for OCCP(c1ccccc1)c1ccccc1 ?
AID504770: inactive; Mtb MbtI inh: inactive; PV pol inh: inactive; Mtb MenB inh: 61

What do the screens show for `Cc1ccc(OC(=O)c2sc3nc(-c4ccc(Cl)cc4)nn3c2C)cc1`?
AID504770: inactive; Mtb MbtI inh: inactive; PV pol inh: inactive; Mtb MenB inh: inactive

How did Cc1noc(Nc2ccc(NC(=O)Cc3cccs3)cc2)c1C do in these assays?
AID504770: inactive; Mtb MbtI inh: inactive; PV pol inh: inactive; Mtb MenB inh: inactive

How did Cc1ccc(S(=O)(=O)NC(CO)C(=O)O)cc1 (stereo unspecified) do in these assays?
AID504770: inactive; Mtb MbtI inh: inactive; PV pol inh: inactive; Mtb MenB inh: 30.9

Results for N/C(=N\c1nc2ccccc2o1)NC(=O)C(Sc1ccccc1)c1ccccc1 (stereo unspecified) ?
AID504770: inactive; Mtb MbtI inh: inactive; PV pol inh: inactive; Mtb MenB inh: inactive

What do the screens show for `CCC(CC)NC(=O)COc1ccc(Cl)cc1Cl`?
AID504770: inactive; Mtb MbtI inh: inactive; PV pol inh: inactive

What do the screens show for `O=C(COc1ccc(Cl)cc1)OC1CCOC1=O` (stereo unspecified)?
AID504770: inactive; Mtb MbtI inh: inactive; PV pol inh: inactive; Mtb MenB inh: inactive

How did COc1ccc2c(c1)Cc1sc(NC(=O)c3cccc(C)c3)nc1-2 do in these assays?
PV pol inh: 56

How did O=C(OCc1cccc(C(F)(F)F)c1)C1COc2ccccc2O1 (stereo unspecified) do in these assays?
AID504770: inactive; Mtb MbtI inh: inactive; PV pol inh: inactive; Mtb MenB inh: inactive

How did Cc1ccc(OC(=O)c2ccno2)cc1 do in these assays?
AID504770: inactive

How did O=C(CSc1nc2ccccc2c(=O)[nH]1)c1ccc(-c2ccccc2)cc1 do in these assays?
AID504770: inactive; Mtb MbtI inh: inactive; PV pol inh: inactive; Mtb MenB inh: inactive

Results for O=C(Cc1cccc(F)c1)NCC(c1cccs1)N1CCOCC1 (stereo unspecified) ?
AID504770: inactive; Mtb MbtI inh: inactive; PV pol inh: inactive; Mtb MenB inh: inactive

Results for CCn1cc(C(=O)O)c(=O)c2cc(F)c(N3CCN(C(=S)NC)CC3)cc21 ?
AID504770: -7.2; PV pol inh: inactive; Mtb MenB inh: inactive

What do the screens show for `CC1CCN(S(=O)(=O)c2ccc(C(=O)NCc3ccco3)cc2)CC1`?
AID504770: inactive; PV pol inh: 89.0; Mtb MenB inh: inactive

How did O=C(NC1CCS(=O)(=O)C1)Sc1ccccc1 (stereo unspecified) do in these assays?
AID504770: inactive; Mtb MbtI inh: 51.5; PV pol inh: inactive; Mtb MenB inh: inactive

Results for CC(=O)N1C(C(=O)O)Cc2c([nH]c3ccccc23)C1(C)C (stereo unspecified) ?
AID504770: inactive; PV pol inh: inactive; Mtb MenB inh: inactive

How did O=C(Oc1c(Cl)cc(Cl)c2cccnc12)c1ccco1 do in these assays?
AID504770: -3.4; Mtb MbtI inh: inactive; PV pol inh: inactive; Mtb MenB inh: inactive

What do the screens show for `O=C(NC1(C(F)(F)F)Oc2ccc(Cl)cc2O1)N1CCCCC1` (stereo unspecified)?
Mtb MbtI inh: inactive

How did O=C1CSCC(=O)N1c1cccnc1 do in these assays?
AID504770: inactive; Mtb MbtI inh: inactive; PV pol inh: 84; Mtb MenB inh: inactive

How did O=C(NCc1ccc2c(c1)OCO2)c1cccs1 do in these assays?
AID504770: inactive

Results for COc1cccc(NC(=O)Cn2sc3ccccc3c2=O)c1 ?
AID504770: -2.5; Mtb MbtI inh: inactive; PV pol inh: inactive; Mtb MenB inh: inactive

How did C=CCn1c(N)nc2c1c(=O)n(C)c(=O)n2C do in these assays?
AID504770: inactive; Mtb MbtI inh: inactive; PV pol inh: inactive; Mtb MenB inh: 49

Results for COc1ccc(C2CC(=O)N3CN(C4CCCCC4)CSC3=C2C#N)c(OC)c1 (stereo unspecified) ?
PV pol inh: 54

How did Cc1ccc(C)c(N/C=C/C(=O)C(C)(C)C)c1 do in these assays?
AID504770: inactive; Mtb MbtI inh: inactive; PV pol inh: inactive; Mtb MenB inh: inactive
